Experimental findings from PubChem BioAssay (NCI) are described below.

Molecules are shown by their SMILES. About 83,000 compounds went through this panel and 20% of them were active in at least one assay; those are over-represented in the sample as a whole.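 Cell lines were cultured in 96-well plates, exposed to a single compound concentration, and assessed for percent growth 48 hours later.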 A number with no mark means an inactive call. Active and inactive are the calls of the source. Rule for the calls: active = growth percent below 10; inactive = the rest.

Common to all, as to assay: NCI-60 one-dose screen, 48 h (100 = growth as untreated, 0 = no growth, -100 = all killed)
For assay [1], the system named is NCI-H23 lung. As to conditions: 10 µM unless noted.
In assay [2] the test system is NCI-H226 lung. As to conditions: 10 µM unless noted.
The test system of assay [3] is NCI-H322M lung. As to conditions: 10 µM unless noted.
The subject of assay [4] is HOP-62 NSCLC. As to conditions: 10 µM unless noted.
For assay [5], the system named is A549/ATCC NSCLC. As to conditions: 10 µM unless noted.
The subject of assay [6] is 786-0 renal. The following applies: 10 µM unless noted.
Assay [7] deals with COLO 205 colon. As to conditions: 10 µM unless noted.
Assay [8] concerns NCI-H460 lung. As to conditions: 10 µM unless noted.
For assay [9], the system named is HOP-92 NSCLC. As to conditions: 10 µM.
The subject of assay [10] is NCI-H522 lung. The following applies: 10 µM.

In the case of `O=C(Nc1ccc(-n2cc(-c3ccncc3)c(-c3ccc(Cl)c(O)c3)n2)cc1)c1cc(C(F)(F)F)cc(C(F)(F)F)c1`, the growth was 63.8% in [1]; 94.3% in assay [2]; 116% in assay [3]; 53.9% in [4]; 52.2% in assay [5]; 38.4% in assay [6]. Moreover, in [7], the growth is 70.1%.
Consider `COc1cc(/C(=C2/O[C@@H]([C@H]3COC(C)(C)O3)[C@H]3OC(C)(C)O[C@@H]23)c2ccc3c(c2)OCO3)cc(OC)c1OC`, for which the growth in [1] is 54%; in assay [2], 102%; in [3] it was 85.3%; in [4] it was 63.5%; in [5] it was -14% (active); in [6], -6.92% (active). The growth in assay [7] was 108%.
Turning to `NNC(=S)N1N=C(c2cc3ccccc3o2)CC1c1c[nH]c2ccccc12` (centres undefined), the growth in assay [1] is 56.4%; in [2], 69.7%; in assay [3], 39.6%; in assay [8], 24.7%; in [9], 50.1%; in assay [10], 42.6%. In addition, the growth in assay [5] is 48.4%; in [6], 22%.
For the compound `CC(=O)CC(=O)OC/C=C(/C)CCC=C(C)C`, the growth in [1] is 103%; in [2], 101%; in [3], 118%; in assay [4], 107%; in assay [5], 105%; in [6] it was 104%. Besides, the growth in assay [7] was 109%.
With `C/C(=N\Nc1ccc(Cl)cn1)c1ccccn1`, the growth in assay [1] is 11.6%; in assay [2], -8.37% (active); in assay [3], 9.31% (active); in [8], 0.782% (active); in [9] it was 29%; in assay [10], 6.6% (active). The growth in [5] is 6.73% (active); in assay [6], 8.74% (active).
In the case of `Cc1ccc(C(=O)NN)cc1`, the growth in assay [1] was 101%; in assay [2], 109%; in [3], 127%; in [4] it was 104%; in assay [10] it was 102%; in [6], 106%. The growth in assay [7] is 115%.
Regarding `Cc1cc2c(-c3nc4ccccc4[nH]3)c(O)c(O)cc2c(O)c1-c1c(C)cc2c(-c3nc4ccccc4[nH]3)c(O)c(O)cc2c1O`, the growth in assay [1] was -19.5% (active); in assay [2] it was -18.2% (active); in assay [3], 20.2%; in assay [8] it was -53.7% (active); in assay [9] it was 29.1%; in assay [10] it was -36.8% (active). Also, the figures for the growth in [5] and in assay [6] were -25.4% (active) and -11.1% (active), respectively.
On to `COc1ccc(C(=O)N2N=C(c3ccc(Br)cc3)CC2c2cn(-c3ccccc3)nc2-c2ccccc2)cc1` (centres undefined), for which the growth is 42.4% in assay [1]; 88.9% in assay [2]; 78% in assay [3]; 22.6% in [4]; 22.8% in assay [5]; 74% in assay [6].
Take `Nc1ccc(S(=O)(=O)c2ccc(NO)cc2)cc1`: the growth in assay [1] was 100%; in assay [2], 118%; in assay [3] it was 116%; in assay [8], 111%; in assay [9], 108%; in [10], 79.4%. The growth was 105% in assay [5] and 99.1% in assay [6].
Regarding `CC(O)c1cc[cH-]c1.[Fe+2].c1cc[cH-]c1` (centres undefined), the growth in [1] is 102%; in [2], 91.2%; in assay [3], 92.6%; in assay [4], 99.4%; in assay [5] it was 101%; in assay [6], 97.2%. In addition, the growth in assay [7] is 108%.
Consider `O=c1[nH]c2cc(O)ccc2n2cc3c(F)cccc3c12`, for which the growth in assay [1] was 39.6%; in assay [2], 60.8%; in assay [3], 29.4%; in assay [4], 21.1%; in assay [5], 22%; in [6], 28.7%.
For `O=C1/C(=C\c2cn(-c3nc(N4CCOCC4)nc(N4CCOCC4)n3)c3ccccc23)c2ccccc2N1c1c(Cl)cccc1Cl`, the growth is 79.7% in assay [1]; 60.1% in assay [2]; 28.2% in assay [3]; 40.8% in assay [8]; 3.38% (active) in assay [9]; 75.3% in assay [10]. In addition, the figures for the growth in [5] and in [6] were 68.4% and 29.5%, respectively.
Turning to `CCCCCCCCCC(C)NC(=O)CCl` (centres undefined), the growth in [1] is 90%; in assay [2], 96.5%; in assay [3], 96.6%; in [4], 102%; in [6], 93.1%; in assay [7] it was 113%.
As to `COc1cc2ncnc(Nc3ccc4c(cnn4C(=O)Nc4ccccc4)c3)c2cc1OC`, the growth was 100% in assay [1]; 103% in assay [2]; 81.1% in [3]; 103% in assay [8]; 82.8% in assay [9]; 89.4% in assay [10]. For the same compound, the growth in [5] was 72.9%; in assay [6] it was 81.5%.
In the case of `CCCCCCCCCC[N+](C)(C)C`, the growth in assay [1] is 28.8%; in assay [2], 45%; in [3], 75.6%; in [8], 13%; in [9], -24.5% (active); in assay [10] it was 18.1%. In addition, the growth is 34.3% in assay [5] and 8.96% (active) in assay [6].
Turning to `CCCCCCCCCCCCCCCCNC(=S)N/N=C/c1ccc(O)cc1O`, the growth in assay [1] was 77.1%; in assay [2], 76%; in assay [3] it was 95.2%; in assay [4], 83.1%; in [5] it was 55.1%; in [6] it was 73.3%. For the same compound, in assay [7], the growth was 98%.
With `COc1ccc2c(c1)/C(=C1/S/C(=N/c3nnc(C)s3)NC1=O)C(=O)N2Cc1ccc(Br)cc1`, the growth in [1] is 26.5%; in [2] it was 54.7%; in [3], 35.1%; in [8], 6.08% (active); in assay [9], 25.7%; in [10], 29.6%. The growth in [5] is 20.7%; in assay [6], 34%.
